Measurements published in PubChem BioAssay (NCI).
Compounds without any hit were thinned out: in the full panel of roughly 79,000, 15% have a hit. Cut-off read from the data, not from the text of the source: active = growth inhibition above about 70%; inactive = the rest.

Tests used:
[1] = NCI Yeast Anticancer Drug Screen. Data for the rad50 strain (AID 155);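 note: 0% = growth of vehicle-only cultures of the same strain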; settings: S. cerevisiae rad50 strain growth inhibition; at 50.0 µM; active compounds read high
Method in brief: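 Genetically altered yeast (DNA repair pathway); compound treatment; growth inhibition vs vehicle ctrl.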

[2] = NCI Yeast Anticancer Drug Screen. Data for the mec2-1 strain (AID 157); settings: S. cerevisiae mec2-1 strain, at 50.0 µM, active compounds read high
Method in brief: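 Cells of the genetically defined mec2-1 yeast strain are incubated with test compound. Inhibition of growth is calculated against vehicle-treated controls.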

[3] = NCI Yeast Anticancer Drug Screen. Data for the sgs1 mgt1 strain (AID 161);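 note: 0% = growth of cultures given vehicle only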; settings: S. cerevisiae sgs1 mgt1 strain, at 50.0 µM, active compounds read high
Method in brief: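 Inhibition of yeast growth, normalised to vehicle-treated controls, is reported for a strain bearing genetic alterations in DNA damage repair.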

[4] = NCI Yeast Anticancer Drug Screen. Data for the cln2 rad14 strain (AID 165);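 note: 0% = growth equal to vehicle treated cultures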; settings: S. cerevisiae cln2 rad14 strain, at 50.0 µM, active compounds read high
Method in brief: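 The screen exposed genetically defined yeast (cln2 rad14) to test compounds and scored growth inhibition relative to vehicle-treated controls.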

[5] = NCI Yeast Anticancer Drug Screen. Data for the bub3 strain (AID 167); settings: S. cerevisiae bub3 mutant strain, at 50.0 µM, active compounds read high
Method in brief: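 Yeast carrying a defined mutation is treated with each compound, and growth is compared with that of vehicle-exposed cells to give inhibition.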

[6] = NCI Yeast Anticancer Drug Screen. Data for the mlh1 rad18 strain (AID 175); settings: S. cerevisiae mlh1 rad18 strain growth inhibition; at 50.0 µM; active compounds read high
Method in brief: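 Compound-treated yeast growth, normalised to vehicle controls. Strain bears defined DNA repair mutations.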

Measured: growth inhibition

N#Cc1ccc(NN=O)cc1
inactive: [1] 15.9% | [2] -3.15% | [3] 10.4% | [4] -0.2% | [5] 25% | [6] 28.1%

CCNC(Cc1ccccc1)c1ccco1 (configuration not stated)
inactive: [1] -2.35% | [2] -12.1% | [3] -15.5% | [4] 18.8% | [5] -10.2% | [6] 12.5%

[Cl][Ni][Cl].[NH-]C1CCCCC1[NH-].[NH-]C1CCCCC1[NH-] (configuration not stated)
inactive: [1] -22.9% | [2] -6.45% | [3] 0.85% | [4] -18.6% | [5] 11.8% | [6] -1.85%

OC(Br)C1C(c2ccccc2)N1C1CCCCC1 (configuration not stated)
inactive: [1] -2% | [2] 18.4% | [3] -3.35% | [4] -11.2% | [5] 0.15% | [6] 7.4%

COP(=O)(OC)/C(C#N)=C/c1ccco1
inactive: [1] -35.3% | [2] -29.1% | [3] -46.5% | [4] -27.8% | [5] -42.6% | [6] -41.1%

O=CC(O)C(O)C1[O][Sb][O]C1CO (configuration not stated)
inactive: [1] 0.75% | [2] -1.7% | [3] -4.45% | [4] -53.9% | [5] -5.85% | [6] -8.85%

CCCCN(CCCC)CC(O)c1ccc(Br)cc1 (configuration not stated)
inactive: [1] 33.5% | [2] 15.4% | [3] 54% | [4] 16.7% | [5] 28.9% | [6] 44.1%
